# Tau fibril FP – tau fibrillization inhibition (FP); P10636; K18 P301L tau heparin fibrillization, Alexa594 FP, 6 h; Potency, µM (titrated, usually from 57.7 µM), without a hit: top-dose activity, negative = inhibition, usual class: inhibitors; 280,000 compounds, 0.39% hits; AID 1468; also: nearly all actives have a fitted effect of over 55% in size
# Target sequence (P10636 561-689 P618L limits assumed): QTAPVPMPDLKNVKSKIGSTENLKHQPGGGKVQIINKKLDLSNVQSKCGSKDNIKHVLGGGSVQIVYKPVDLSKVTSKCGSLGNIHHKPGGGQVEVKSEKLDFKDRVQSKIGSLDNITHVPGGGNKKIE
#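 FP of Alexa 594-tau after heparin (20 uM) induction. Substrate: human K18 P301L, 15 uM unlabeled, 0.24 uM labeled. Buffer 100 mM sodium acetate pH 7. 6 hr, 37 C.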
# Tau fluor cs – counter-screen for tau fibril formation inhibitors | Potency, µM (highest dose often 57.7 µM), for inactives: at the top dose activity change, negative = decrease | 280,000 compounds, 0.93% hits | tau K18 P301L Alexa594 fluorescence, heparin fibrillization; also: nearly all actives have a fitted effect of over 55% in size
#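 Human tau K18 P301L (15 uM unlabeled, 0.24 uM Alexa 594-labeled) in 100 mM sodium acetate pH 7 with 20 uM heparin, 6 hr at 37 C. ThT 30 uM added, 1 hr ambient; Alexa 594 FP and total fluorescence read at 555/632 nm.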
# TR SRC2 fluor cs – Texas Red fluorescence interference in TRb-SRC2 counter-screen; TRb/SRC2 Texas Red total fluorescence interference; Potency, µM (top dose mostly 106 µM), for inactives: at the highest dose fluorescence change, negative = quenching; 280,000 compounds, 0.29% hits; active = well fitted curve in either direction with a large enough effect; inconclusive = small, poorly fitted or top-dose-only effect
#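 Flags fluorescent or light-absorbing compounds by total fluorescence, S + 2P, at 555 nm excitation and 632 nm emission. Mixture: 20 nM Texas Red SRC2 peptide, 0.6 uM human TRb LBD, 1 uM T3, 5% DMSO; compound exposure 5 h at ambient temperature.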
# TRb-SRC2 inh – disrupts binding of human TR beta to SRC2; AID 1469; P10828; TRbeta-SRC2 peptide binding, fluorescence polarization; receptor liganded with 1 µM T3; Potency, µM (series often up to 106 µM), without a hit: at the top dose activity change, negative = inhibition, hits mostly inhibitors; 280,000 compounds, 0.065% hits;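 also: plate controls were bound peptide for no effect and peptide without receptor for full effect; nearly all actives have a fitted effect of over 50% in size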
# Target sequence (P10828 whole entry, looked up): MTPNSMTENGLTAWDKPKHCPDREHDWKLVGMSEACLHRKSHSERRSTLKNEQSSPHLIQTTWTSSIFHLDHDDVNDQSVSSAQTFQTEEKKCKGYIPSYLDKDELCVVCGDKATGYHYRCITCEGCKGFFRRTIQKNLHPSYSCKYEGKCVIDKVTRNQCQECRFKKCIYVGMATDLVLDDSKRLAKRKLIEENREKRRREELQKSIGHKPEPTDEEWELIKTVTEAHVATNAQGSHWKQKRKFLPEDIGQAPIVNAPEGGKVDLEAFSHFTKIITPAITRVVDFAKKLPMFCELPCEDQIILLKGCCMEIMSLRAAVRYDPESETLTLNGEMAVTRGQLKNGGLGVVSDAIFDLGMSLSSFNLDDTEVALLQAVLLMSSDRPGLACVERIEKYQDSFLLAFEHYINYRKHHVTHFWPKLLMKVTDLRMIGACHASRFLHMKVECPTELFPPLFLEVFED
#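 Read-out is fluorescence polarization (555 nm excitation, 632 nm emission) of a Texas Red SRC2 coactivator peptide; loss of signal reflects blocked binding to human TRb ligand-binding domain in the presence of 1 uM T3.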
# Tau fibril ThT – blocks human tau fibril formation measured by thioflavin T; Potency, µM (highest dose often 57.4 µM), inactives show top-dose activity, negative = inhibition, hits mostly inhibitors; AID 1460; P10636; 270,000 compounds, 2.1% hits; recombinant tau K18 P301L (four-repeat tau fragment), heparin-induced fibrillization, ThT fluorescence; also: nearly all actives have a fitted effect of over 55% in size
#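 Aggregation was driven by heparin (20 uM final) acting on recombinant tau […] bearing P301L in 100 mM sodium acetate pH 7; fibrils were detected with Thioflavin T.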
# * hit, by the source's call; ? = inconclusive; / = not tested or not shown; [ ] = another dose, or the depositor's remark. Sampled rows, rich in hits. Any-hit rate of the full collection: about 3.1%. Unless noted, calls follow the shape of the dose curve; as a rule, active = well fitted curve in the direction sought with a large enough effect; inconclusive = small, poorly fitted or top-dose-only effect, or another doubt; inactive = no such curve, though single readings can be large; an effect the other way counts as inactive or inconclusive. Unless noted, % is scaled to controls: 0 for no effect and ±100 for the full control effect; potency is read from the fitted curve at half-maximal effect.
SMILES,Tau fibril FP,Tau fluor cs,TR SRC2 fluor cs,TRb-SRC2 inh,Tau fibril ThT
O=c1[nH]c2ccc(Br)cc2c(-c2ccccc2)c1CN1CCOCC1,?,-18%,-5%,1%,22µM*
O=C(NC1CCCCCC1)C1CCN(C(=O)N2CCOc3ccc(Cl)cc32)CC1,?,?,4%,1%,22µM*
CC1=C(C(=O)NCc2cccc(Br)c2)C2(CCCCC2)OC1=O,5%,-22%,2%,1%,-7%
O=C1/C(=C\c2ccc(-c3ccccc3Cl)o2)SC(=S)N1CC1CCCO1 (stereo unspecified),1%,-14%,0%,-1%,?
Nc1nc(N)c(N=Nc2ccc(S(N)(=O)=O)cc2)c(=O)[nH]1,0%,-14%,-4%,-1%,20µM*
COc1ccc(N2CCN(c3csc4ccccc4c3=O)CC2)cc1,-5%,?,0%,4%,11µM*
O=c1c2c([N+](=O)[O-])cc([N+](=O)[O-])cc2sn1-c1ccc(Br)cc1,22µM*,?,5%,4%,14µM*
CC[n+]1ccc(/C=C/c2ccc(N(C)C)cc2)c2ccccc21,?,0.71µM*[fluorescent],32µM*[fluorescent],?,1.4µM*
CCOC(=O)c1c(N)sc(-c2ccccc2)c1C,6%,?,-6%,-10%,25µM*
COc1ccc(-c2[nH]c3ccccc3c2SCCNC(=O)c2cc(OC)c(OC)c(OC)c2)cc1,13%,7.1µM*[quencher],-5%,9%,?
C[C@@H]1C[C@](C)(C(=O)c2ccc3ccccc3c2)C=C1c1ccc2ccccc2c1,-3%,-15%,0%,12%,?
CC1CCc2nc3ncn(Cc4ccccc4F)c(=O)c3cc2C1 (stereo unspecified),-7%,-4%,-6%,12%,-4%
N#CC1=C2SCN(c3ccc(F)cc3)CN2C(=O)CC1c1cccc(F)c1 (stereo unspecified),?,?,-4%,3%,16µM*
N#C/C(=C\c1ccc(O)c([N+](=O)[O-])c1)c1nc2ccccc2s1,-1%,?,-26%,12%,2.2µM*
O=C(Nc1ccc2snnc2c1)Nc1cccc2ccccc12,25µM*,7.9µM*[quencher],-4%,1%,0%
Cc1c2ccccc2c(CSC(=N)N)c2ccccc12,?,-28%,-3%,-8%,13µM*
N=C1c2ccccc2CN1c1ccc(N2CCOCC2)c(S(=O)(=O)Nc2ccc(Cl)cc2)c1,?,-26%,2%,-4%,32µM*
C=CCN1C=C/C(=C\C=C(C#N)C#N)c2ccccc21,6%,-1%,-1%,-7%,?
Cc1cccc(NC(=S)NCCSc2ccc(Cl)cc2)c1,?,10µM*[quencher],-1%,1%,-18%
O=C(COc1ccccc1)Nc1cccc2nsnc12,0%,-5%,-1%,-13%,-12%
CN1CSC2=C(C#N)C(c3cccc(OCc4ccccc4)c3)CC(=O)N2C1 (stereo unspecified),?,-20%,-2%,6%,?
COc1ccccc1NS(=O)(=O)c1cc([N+](=O)[O-])ccc1N/N=C/c1sc(N2CCOCC2)nc1-c1ccccc1,17%,?,0%,14%,?
Cc1cc(C)c(NC(=O)C(C)n2nc(C)c3sc4ccccc4c3c2=O)c(C)c1 (stereo unspecified),-12%,-15%,0%,2%,-12%
CCOC(=O)c1ccc(N2C(=O)c3[nH]nc(-c4ccc(OC)cc4)c3C2c2cccc(O)c2)cc1 (stereo unspecified),16µM*,?,-1%,3%,?
N#C/C(=N\Nc1ccc(S(=O)(=O)N2CCCCCC2)cc1)C(N)=S,6%,-19%,-9%,-7%,14µM*
SMILES,Tau fibril FP,Tau fluor cs,TR SRC2 fluor cs,TRb-SRC2 inh,Tau fibril ThT
Cc1nc(-c2ccccc2)sc1C(=O)/C=C/c1ccc(Cl)cc1,3%,4%,2%[53 µM],-14%[53 µM],?
Cc1ccccc1NC(=O)c1sc2nc(-c3cc4ccccc4oc3=O)[nH]c(=O)c2c1C,-8%,-3%,6%,-5%,1%
Cc1ccc(C)c2[nH]c(=O)c(C(c3nnnn3Cc3ccccc3)N3CCc4ccccc4C3)cc12 (stereo unspecified),?,-21%,0%,-5%,22µM*
Cc1cc(C)n2nc(/C(C#N)=C/c3ccccn3)c(C#N)c2n1,?,?,-6%,5%,22µM*
CC(C)(C)c1ccc(SCCc2cccnc2)cc1,1%,-14%,-2%,-3%,-12%
CC(=O)OCCNc1cc(N2CCN(C)CC2)c2noc3c2c1C(=O)c1ccccc1-3,?,?,50µM*[fluorescent],45µM*,28µM*
CC#CCN1c2ccccc2[C@]23C[C@@H](C(=O)OC)N(S(=O)(=O)c4c(C)noc4C)C2=NC(C(=O)OC)=C(C(=O)OC)[C@H]13,1%[11.6 µM],4%[11.6 µM],0%[11.2 µM],5%[11.2 µM],?
CCc1ccc(-n2nc3ccc(NC(=O)c4cc5ccccc5o4)cc3n2)cc1,-7%,-6%,0%,12%,?
Cc1ccc(CN(Cc2ccco2)C(=O)COc2ccccc2C)cc1,-3%,-11%,?,1%,-15%
O=C(/C=C/c1ccco1)c1ccc(O)cc1,-10%,-14%,-4%,13%,?
COC/C=C/C1=CC2=CC(=O)C(C)(OC(=O)c3cnc4ccccc4n3)C(=O)C2=CN1CCc1ccccn1 (stereo unspecified),1%[11.6 µM],-12%[11.6 µM],-1%[11.2 µM],3%[11.2 µM],-4%[11.5 µM]
C=CCNc1nc2c3ccccc3n(C(C)=O)c2s1,?,?,0%,-3%,28µM*
Cc1cc(Nc2cccc(Cl)c2)nc2ccc(NC(=O)c3cccnc3)cc12,-12%,7.9µM*[quencher],-15%,11%,?
c1ccc(-c2csc(Nc3cccnc3)n2)nc1,3%,-19%,-3%,-9%,?
COC(=O)CC1=NN(c2nc3ccccc3s2)C(=O)/C1=C/N(C)C,-3%,-6%,1%,-4%,-9%
CCN(CC)c1ccc(NC(=O)C2CCN(S(=O)(=O)c3cnc[nH]3)CC2)c(C)c1,-3%,-14%,-1%,-1%,-14%
CCN(CC)c1ccc(/C=C2/C(=O)ON=C2C)cc1,-6%,-28%,-13%,8%,8.9µM*
Cc1ccc(-c2nn3c(-c4ccccc4C)nnc3c3ccccc23)cc1,-4%,1%,0%,-3%,?
CC(=O)NN1C(=O)/C(=C\c2ccc(Br)o2)SC1=S,11%,-25%,8%,5%,25µM*
C/C(=C\C(C)CC(C)CC(C)C)C1CC(=O)OC1=O (stereo unspecified),/,/,-4%[201 µM],1%[201 µM],/
CCOC(=O)C1=C(c2ccccc2)N=c2s/c(=C\c3ccc(O)cc3)c(=O)n2C1c1cccs1 (stereo unspecified),32µM*,8.9µM*[quencher],0%,9%,?
CCC(Sc1nc2ncccc2[nH]1)C(=O)Nc1ccccc1F (stereo unspecified),-9%,-12%,7%,5%,-8%
CCOc1ccc(Cn2c(O)cc(=O)[nH]c2=O)cc1,?,-22%,-4%,-22%,16µM*
COc1ccc(Nc2nc(-c3cccc([N+](=O)[O-])c3)nc3ccccc23)cc1,?,3.5µM*[quencher],-1%,14%,?

# Source: PubChem
